This experiment deals with UCHL1, P09936. As to the kind of experiment: median log2 fold change of GCK-ALFA target abundance (FLAG IP / Myc IP barcode read proportion) (log2 ratio); each designed protein is fused to an ALFA-tag nanobody in HEK293 cells to bring the named protein to FLAG-tagged glucokinase (GCK); Myc marks an untargeted standard; higher = target protein stabilised (more abundant). The note with it: target protein: 3xFLAG-MCP-GCK-ALFA reporter; HEK293 landing pad (RPLP). The gist of the method:
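Binders fused to an ALFA nanobody were recombined as a library into HEK293 landing-pad cells, which were induced with 2 μg mL^−1 doxycycline and then transfected to express a FLAG-tagged target and a Myc-tagged standard. After 48 h, circular RNA barcodes recovered by anti-FLAG and anti-Myc immunoprecipitation of lysates were reverse transcribed, amplified and sequenced. Each binder's target abundance is the median log2 ratio of FLAG to Myc barcode read proportions, from barcodes present at ≥10^−7 in both replicates, binders carrying ≥3 barcodes per replicate, a 10^−6 pseudocount and pooled replicates.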

The text below walks through data of the supplement of paper PMC12632987.

Chain of UCHL1, P09936 (P09936 whole entry, looked up, the tested form may be a part): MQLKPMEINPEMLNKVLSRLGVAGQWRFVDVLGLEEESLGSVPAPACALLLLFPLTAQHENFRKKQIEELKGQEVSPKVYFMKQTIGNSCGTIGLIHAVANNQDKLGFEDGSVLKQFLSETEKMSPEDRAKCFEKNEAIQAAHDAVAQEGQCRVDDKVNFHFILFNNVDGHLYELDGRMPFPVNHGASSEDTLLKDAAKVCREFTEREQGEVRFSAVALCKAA

B1: uchl1_143_7475 (protein)
chain: APAALEVLTTHLEVGEDDTPEEIRARLLAAIDEALAAGKAAEIVVTVPPDANKRLMVNTVARRVAREAARRYGDRLRLLRILLRDAETGRTQLVALVERP
For the molecule B1, the “median log2 fold change” value worked out at 0.136.

B2: uchl1_143_7469 (protein)
chain: APEPIEHIEVTIEVAETDTFEEIHARISAAIDAAIALGRRTELTIRLVVPTTASANLRVMVNTAARRALREHADHLEDASISGEQRPGKAVLVIRVLTKA
Regarding B2, the “median log2 fold change” value is 0.139.

B3: uchl1_143_7467 (protein)
chain: GPAAEPVLEVTIRVTRDTTPEELRARLLAAIDEAIAAGKALKITIEIPPDANLRVMVNTVAKRVAREVAKARGAELKRLVILGRDSATGKEQVLAEVVNP
With B3, the “median log2 fold change” value was -0.119.

B4: uchl1_143_7462 (protein)
chain: GAPALPVLRTTIEVTREDTPEEIHARIVAAIREAIAAGKAAEVTIVVPPDPNVRVMVNNVAKRAAREVAQEHADAVKRITIRLRDRETGRTQLVALVERP
Regarding B4, the “median log2 fold change” value is 0.133.

B5: uchl1_143_7474 (protein)
chain: PLEHMEIETVEIEVSETDTPEEIEKRLREAIEKGIEKGKALRIVVTVPPDANKRLMVNTVARRVARETAKKYKDKLKYLEILLRDRETGKVDLAALIERP
On to B5, for which the “median log2 fold change” value was found to be 0.325.

B6: uchl1_143_7466 (protein)
chain: GPAPVPVLRVERTWTADTTLEEVLALLREAAERAIKEGKDLEVIFTVSPDPNHRLRANTLARRAGKEITQELGKRIRRLRVLLRDAETGKVDLIYEHDGR
Consider B6, for which the “median log2 fold change” value was 0.0958.

B7: uchl1_143_7457 (protein)
chain: GPEVVPVRRVEITVTRADTPEEIEARLLAAVREAAAAGEALLITITVEGDANLRVMVGNVAKRVARRAAREYGDTLPSLRIIARDAETGKEQLLAEVDNR
For B7, the “median log2 fold change” value came to 0.225.

B8: uchl1_143_7470 (protein)
chain: GRPTPPTLTVNLTFDETTTPEEIRAALNAAIDEAAAAGKNLTITITVPADSNKRLMVTTVARRVAREAAKRYRDKLPELRILATDAATGKTQLIAEYVNE
For B8, the “median log2 fold change” value worked out at 0.272.

B9: uchl1_143_7484 (protein)
chain: EVKVIELSPEEVAEILSASPEEALARLKEILEEAVELGVDTEVVLPAPADANDRLRLNTLVRRAAREVAKKYADKIDSVTISQRLDPDEPPKLVVSIKVK
Turning to B9, the “median log2 fold change” value came to 0.0432.

B10: uchl1_143_7456 (protein)
chain: PPAPVPVHRVTIEVTREDTPEEIRARLEAAVAEAAAAGAALEITVVVTSDPNVRVMANTVARRVAREAARRYRDTLPSLRIVLRDRETGKEQLIAEADFR
B10: the “median log2 fold change” value amounted to 0.0928.

B11: uchl1_143_7478 (protein)
chain: GAPEPEIPVIRLELDAADSDEEIRKRALEAAKEAAEKGAALEIIITVPPDPNARVRANNIAKRLAREIIKKYGDKIKELRVLLRDEETGREDLIALYEKP
On to B11, for which the “median log2 fold change” value worked out at 0.179.

B12: uchl1_143_7471 (protein)
chain: GEPEPPTLEVHIEVDETTTPEEIREKLWKAIEEAAKAKKNLKITITVPADSNKRLMVTTVAKRVAREAAKKYKNELKKLEIYARDAATGKEQLIAEYENP
Take B12: the “median log2 fold change” value came out at 0.0842.

B13: uchl1_143_7485 (protein)
chain: EVRVIELTPEQVAAILSASPEAALATLEAIFEAAVALGVDTRVVLPAPADANDRLRLNTLVRRAARRVAKRRADEIDAVVISNERDPDRPARLVVTITVK
As for B13, the “median log2 fold change” value was -0.394.

B14: uchl1_143_7455 (protein)
chain: GHHMLEVEKIEIEVEETDTPEEIKKKIMEAMKKAVAKGKAIEIIITVPPDANFRLMVNTVAKRAAREFAKEYKDKLKYLKIYARDKETGKEDLIAEIVNP
As to B14, the “median log2 fold change” value was 0.157.

B15: uchl1_143_7468 (protein)
chain: GPAVEPVETVTITVTPDTTPEELRARLLAAIDAALAAGKALTITIVVPPDANLRVMANTVAKRVAREVARAHGDRLRRLTIRARDAATGKTQLLAEVVNP
Regarding B15, the “median log2 fold change” value was found to be 0.11.

B16: uchl1_143_7482 (protein)
chain: EVEVIRLTPEEVEEILSLSPEEALARVKEILAAAVELGKDTEVVFPAPEDANDRLRLGTIVRRAAREVAKEYADKIESVEIYQEKDPDEPPRLVVRITKK
As to B16, the “median log2 fold change” value turned out to be 0.231.

B17: uchl1_143_7483 (protein)
chain: EVVVIELSPEEVEEILSLSPEEALERVYEILREAVELGRDTEVVFPAPADANDRLRLGTIVRRAARKVAKDRADLIDAVEIYQRRDPNRPPALVVRITRK
As to B17, the “median log2 fold change” value is -0.0334.

B18: uchl1_143_7473 (protein)
chain: HHHMMETETVEIEVKEDDTPEEIRERMMKAIEEAIAAGKNLRIVITVPSDANKRLMANTVAKRVAREAAKKYREKLKRLEIYLRDKETGKEDLIALVENP
Regarding B18, the “median log2 fold change” value was found to be 0.139.

B19: uchl1_143_7463 (protein)
chain: EEVELEVIHIEVTLTEDTTLEEVRALVEEAARLSIETGKHVVLTATVSNDPNHRLRANTMLRRAAREVIQERGAEIPKLVILLRDAETGKEDVIAEFDNR
Turning to B19, the “median log2 fold change” value amounted to 0.184.

B20: uchl1_143_7472 (protein)
chain: AAEARPVRTVEIDVTLDDTPEEIEARLLAAAEEAIAAGEDLRIVVTVPPDPNKRLMVNTVAKRVARRVARAHADRVRRLEIYARDAETGKEQLIAEIVRP
Turning to B20, the “median log2 fold change” value is 0.3.

B21: uchl1_143_7460 (protein)
chain: GAAPLPVLRTTIEVSEEDTPEEIYARIKAAIEEAIAAGKAAEVTIVVPPNPNVRVMVNNVAKRAARDVAKEYAGKVKEIRIYLEDRETGKRQLVAEVVNP
Take B21: the “median log2 fold change” value is 0.0504.

B22: uchl1_143_7486 (protein)
chain: EVEVIELSEEEVAEILALSPEEALERLKEILREAVELGKDTRVLIPAPEDANDRLRLNTLVRRAAREVAKEYADKIESVTISQERDPNGRPRIVVEIKVK
As for B22, the “median log2 fold change” value was 0.252.

B23: uchl1_143_7461 (protein)
chain: ALEPLPVQKTTIEVSESDTPEEIYERIKAAIEAAIAAGKAAEVTIVVPPDPNVRVMVNNVAKRAAREVAQEHADKVKRITINLTDKETGKTEVVAEVVRP
Turning to B23, the “median log2 fold change” value stood at 0.242.

B24: uchl1_143_7479 (protein)
chain: GAAPRPVVTTTLTFTEEDTPEEIRARITAALRALVATGQDGVLLLTVPPNPHMRVMVNTVARRALREVAQATHAPGVTLTVQARDAETGKVDTLATAVLE
As to B24, the “median log2 fold change” value was 0.219.

B25: uchl1_143_7458 (protein)
chain: GLEAIPVLEVHLRVTPADTPEEIRARLMAAIEEAAAAGKALRIVITVEGDANLRVMVGNVAKRVAREAARRYGATLPSLTIVARDAETGREQLLAEADFR
As for B25, the “median log2 fold change” value is 0.147.

B26: uchl1_143_7481 (protein)
chain: SLENVEVLEVEITVTRETRPEDLYARLLAAIREAHAAGKALRITITVEPDANVRVMVGNVAKRAVRDAAQELGEPFVRTLILARDAETGKTQTLVDVEAP
As to B26, the “median log2 fold change” value stood at 0.391.

B27: uchl1_143_7465 (protein)
chain: GSMHMETLTVERTMTEDTTLEEVYALLEEAAKKAIAEGKDLVVIFTVSSDPNHRLRANTLARRAARRIIQEYGKEIRRLEVLLRDAETGKVDLIALHDGR
Take B27: the “median log2 fold change” value worked out at 0.138.

B28: uchl1_143_7480 (protein)
chain: GAPARPVVTRTLRFTEEDTPEEIRARITAAIRALVATGQDGVLLLTVPPNPNMRVMVSTVARRALREVAQETRAPGVTLTVEARDEETGKVDVLATADLK
B28: the “median log2 fold change” value is -0.0743.

B29: uchl1_143_7464 (protein)
chain: GSAPRPVIHLERTLSADTTLEEVEALVREAAELSVETGAPVVLTFTVSGDPNHRLRAHTMLRRAARRVIQELADRIPELRVLLRDEKTGKTQLIAHFDNR
On to B29, for which the “median log2 fold change” value was found to be 0.163.

B30: uchl1_143_7476 (protein)
chain: PPEALPVLETTIEVSEDDTPEEIRARLMAAIDEALAAGKAARIVIVVPPDANKRLMVNTVARRVAREAARRYGERLRYLEILLRDKETGKEQLVALVERP
With B30, the “median log2 fold change” value amounted to 0.0615.

B31: uchl1_143_7477 (protein)
chain: GAPEEPIETIKLTLDASMSDEEIRAKAMAAAEEAAAKGAALEITIVVPPDPNARVRANNIAKRIAREIIQKYGDKIKELKIYLQDEETGKKDLIALYEKP
Turning to B31, the “median log2 fold change” value worked out at 0.136.

B32: uchl1_143_7459 (protein)
chain: GSPEEEVEVIEVTIEPTDTPEQIREKITKALKEAVELEKDTRIVITVPPDPNLKLMVNTVARRELKKIAQEYPEKTKTITVEARDAETGKVDLLAEYVKE
For B32, the “median log2 fold change” value was found to be 0.347.
